Inconclusive results are not listed. Active and inactive are the calls of the source. Calls follow the shape of the dose curve; as a rule, active = well fitted activation curve with a large enough effect; inconclusive = small, poorly fitted or top-dose-only effect; inactive = no such curve, though single readings can be large or run the other way.

The source of these data is PubChem BioAssay AID2673 (National Center for Advancing Translational Sciences (NCATS), 2010).

The assay in a line: qHTS Multiplex Assay to Identify Dual Action Probes in a Cell Model of Huntington: Cytoprotection confirmation (ATP). As to conditions: PC12 HttQ103 induced, ATP luminescence 40 h; series mostly up to 46.1 µM; cytoprotection, positive = protection: at the top concentration. From the text:
NIH Chemical Genomics Center [NCGC]
NIH Molecular Libraries Probe Production centers Network [MLPCN]
Assay Submitter (PI): Wei Zheng
Huntington's disease is a neurodegenerative disorder caused by a trinucleotide repeat expansion in Exon 1 of the Huntingtin gene. The CAG trinucleotide encodes glutamine and polyglutamine expansions cause cell death in selective areas of the brain. Huntington polyglutamine repeats have the tendency to form aggregates which are observable in later stages of the disease. The exact nature of the aggregates, whether toxic, protective, or insignificant, is unclear.
A stable PC12 cell line containing a gene fusion of Exon 1 of the Huntingtin gene linked to GFP under the control of the inducible ecdysone promoter were used as the cell-based model of Huntington Disease for high throughput screening. Exon 1 of the Huntingtin gene contained an expansion of 103 polyglutamines (Q103) which, when expressed, caused cell death and distinct, bright GFP aggregates. The amount of cell death and the size and intensity of GFP aggregates increased over time and induction level. The cell death were quantified with a measurement of ATP content in the cells. A maximal 40-50% of cell death was observed when the Huntington gene was induced in this cell line.
We optimized this assay in a homogeneous 1536 well format. A quantitative high throughput screen (qHTS) was conducted on the PC12 cells which were induced to express the toxic fusion construct. Small molecules which prevented cell death were identified by using a luminescent ATP quantification method (Perkin Elmer's ATPlite).
PC12 cells stably containing a construct with an ecdysone inducible promoter expressing GFP fused to the exon 1 of HTTQ103 (Huntington protein which containing a 103 ployglutamine expansion) were used.
NCGC Assay Protocol Summary:
Sequence, Parameter, Description
1, Reagent, 5 uL 1500 cells/well 1536 TC treated White clear bottom plate
2, Compound, 23 nL Tebufenozide inducer (100 nM final) to all columns
3, Compound, 23 nL 40 uM to 0.5 nM Libraries
5, Reagent, 5 ul ATPLite cell death assay reagent
6, Detector, 4 sec integration with a Viewlux Luminescent
Media consisted of phenol red free DMEM + 5% equine serum (Hyclone # SH30072.03 ), 5% supplemented Bovine Calf Serum (Hyclone # SH30074.03 ), 1x pen/strep, no G418
Background: Quantitative high-throughput screening tests each substance at several concentrations.
For the compound `C=CCC(=O)OCCCCCCOc1ccc(C(=O)O)cc1`, the “cytoprotection, positive = protection” value was 7.21% (inactive).
Still for that read-out and setting: as for `CN1C(=O)NC(NC(=O)c2cccs2)(C(F)(F)F)C1=O` (stereo not given), the figure is 8.42% (inactive); as for `CCc1nc(SCC(=O)N2CCCC2)c2ccccc2n1`, -17.6% (inactive).
The same measure, in the same setting: next, `COc1cc(NC(=O)c2cc3nc(C)cc(C)n3n2)c(OC)cc1Cl`: -22.2% (inactive).
Regarding `Cn1nnnc1Sc1ncnc2scc(-c3ccc[nH]3)c12`, the Potency was 12.6 µM (active).
In the case of `CN(C)c1ccc(-c2n(C)c3ccccc3[n+]2C)cc1`, the “cytoprotection, positive = protection” value was -37.4% (inactive).
With `Cn1nnnc1Sc1ncnc2scc(-c3ccccc3F)c12`, the “cytoprotection, positive = protection” value was 27.7% (inactive).
With `O=C(Nc1ccccc1)C1=C(O)CC(c2ccco2)CC1=Nc1ccccc1` (stereo not given), the “cytoprotection, positive = protection” value is -18.2% (inactive).
On the same count and under the same terms, next, `Fc1ccc(N2CCN(c3ncnc4nc[nH]c34)CC2)cc1`: -30.4% (inactive).
As to `O=C(Nc1ccc(Cl)cc1C(F)(F)F)C(Sc1cccc[n+]1[O-])c1ccccc1` (stereo not given), the “cytoprotection, positive = protection” value was 20.7% (inactive).
In the case of `COc1cc(Cc2cnc(N)nc2N)cc(OC)c1OC`, the “cytoprotection, positive = protection” value is 1.87% (inactive).
In the case of `O=c1oc2cc(O)ccc2s1`, the “cytoprotection, positive = protection” value was -5.12% (inactive).
As to `COc1ccc(C(=O)Cc2ccc(OC)c(OC)c2)cc1`, the “cytoprotection, positive = protection” value is -11.5% (inactive).
Consider `Cn1nnnc1Sc1ncnc2scc(-c3cnc(N)nc3)c12`, for which the Potency is 35.5 µM (active).
For `Cn1nnnc1Sc1ncnc2scc(-c3ccc(N)cc3)c12`, the “cytoprotection, positive = protection” value is 6.19% (inactive).
Consider `Cn1nnnc1Sc1ncnc2scc(-c3cccc4ccccc34)c12`, for which the Potency was 8.91 µM (active).
Take `CS(=O)(=O)c1ccc([C@H](O)[C@H](CO)NC(=O)C(Cl)Cl)cc1`: the “cytoprotection, positive = protection” value was -10.2% (inactive).
In the case of `CC(=O)OCC1=C(C(=O)O)N2C(=O)[C@@H](NC(=O)Cc3cccs3)[C@H]2SC1`, the “cytoprotection, positive = protection” value is -25.3% (inactive).
For `C=C(C)C(=O)OCCCCCCOc1ccc(C(=O)O)cc1`, the “cytoprotection, positive = protection” value is 1.06% (inactive).
On the same count and under the same terms, as for `Cn1nnnc1Sc1ncnc2scc(-c3ccc4c(=O)ccoc4c3)c12`, the figure is -107% (inactive); as for `Cn1nnnc1Sc1ncnc2scc(-c3ccc(Cl)cc3)c12`, -97.3% (inactive).
With `CCCn1nc([N+](=O)[O-])c(C(C#N)c2nc3ccccc3s2)c(Cl)c1=O` (stereo not given), the “cytoprotection, positive = protection” value was -23.1% (inactive).
For `Cn1nnnc1Sc1ncnc2scc(-c3ccc(S(C)(=O)=O)cc3)c12`, the Potency is 17.8 µM (active).
Take `O=[N+]([O-])c1ccc(O)c2ncccc12`: the “cytoprotection, positive = protection” value was -52.7% (inactive).
Consider `Cc1nnc2n1N=CC=C(c1ccccc1)S2`, for which the “cytoprotection, positive = protection” value was 28.2% (inactive).
Consider `CNCCCN1c2ccccc2CCc2ccccc21`, for which the “cytoprotection, positive = protection” value is -12.1% (inactive).
Turning to `Cc1ccccc1N=C(N)Nc1ccccc1C`, the “cytoprotection, positive = protection” value is -20.4% (inactive).
On the same count and under the same terms, next, `CC(C(=O)O)c1ccc(CC2CCCC2=O)cc1` (stereo not given): -43.9% (inactive); `Cc1csc(N/N=C/c2ccc(O)c([N+](=O)[O-])c2)n1`: -43.6% (inactive); `CC(C(=O)O)c1ccc(N2Cc3ccccc3C2=O)cc1` (stereo not given): -67.7% (inactive).
With `COc1ccc(-c2csc3ncnc(Sc4nnnn4C)c23)cc1`, the Potency is 25.1 µM (active).
With `Cn1nnnc1Sc1ncnc2scc(-c3cccc(N)c3)c12`, the “cytoprotection, positive = protection” value was 3.36% (inactive).
The same measure, in the same setting: next, `Cc1cccc(/C=N/NC(=O)c2cc3c(s2)-c2ccccc2CC3)c1`: -29.8% (inactive); `COc1ccc(C2=Nc3cc(C)ccc3OC2)cc1`: -74.7% (inactive).
Regarding `CCc1ccc2oc(-c3cc(N)ccc3O)nc2c1`, the “cytoprotection, positive = protection” value was -77.5% (inactive).
On to `CC(=O)Nc1ccc(S(=O)(=O)N2CCSC2c2ccccc2)cc1` (stereo not given), for which the “cytoprotection, positive = protection” value is 9.67% (inactive).
Regarding `Cn1nnnc1Sc1ncnc2scc(-c3cccc(S(C)(=O)=O)c3)c12`, the “cytoprotection, positive = protection” value was -108% (inactive).
As to `C#CCN(C)CCCOc1ccc(Cl)cc1Cl`, the “cytoprotection, positive = protection” value was 24.5% (inactive).
On to `CCc1nc(SCC(=O)Nc2nc3c(s2)CCCC3)c2ccccc2n1`, for which the “cytoprotection, positive = protection” value was -1.68% (inactive).
With `Cn1nnnc1Sc1ncnc2scc(-c3ccccc3Br)c12`, the Potency was 35.5 µM (active).
